# Data from PubChem BioAssay.
# Calls of active or inactive are those of the source.
# Tests used:
# [1] = tested on: PRMT1 (protein arginine N-methyltransferase 1); experiment: small molecules binding arginine methyltransferase PRMT1 – biochemical, small-molecule microarray, 635 nm fluorescence, primary screen (AID 1088); settings: higher = more signal;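 also: binding of Prmt1 protein to compounds spotted on small-molecule microarray slides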
# [2] = growth effects on S. cerevisiae YJM789 – YJM789 clinical isolate, OD600, 24 h, basal, primary screen (AID 1089); settings: higher = more signal, called active from +8 up or from −8 down;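 also: growth of clinical yeast isolate S. cerevisiae YJM 789 seeded 1000 cells per well; test concentration not given here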
# [3] = S. pombe growth modifiers, basal conditions – strain 972, OD600, 24 h, no modulator, primary screen (AID 1090);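 also: basal condition with compound alone and no growth modifier present; test concentration not given here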; settings: S. pombe 972 growth, higher = more signal, called active from +8 up or from −8 down
# [4] = budding yeast growth modifiers under rapamycin – strain BY4716, OD600, 96 h, primary screen (AID 1091); also: test concentration not given here; settings: S. cerevisiae BY4716 + rapamycin, higher = more signal, called active from +8 up or from −8 down
# [5] = molecular target: Torsin-1A-interacting protein 2 (Homo sapiens) (UniProt Q8NFQ8); experiment: small molecules binding lysate-expressed LULL1 – cell lysate, human LULL1 lysate, 635/667 nm fluorescence, primary screen (AID 1092); settings: small-molecule microarray, hLULL1 lysate binding, 635 nm fluorescence; higher = more signal;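 also: probe is lysate of COS7 cells overexpressing human LULL1; score merges per-feature 667 nm fluorescence with signal-to-noise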
# [6] = optical density change of DRC41 E. coli – strain DRC41, OD650, 24 h, E. coli filamentation project, primary screen (AID 1093);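 also: MC1000 strain lacking acrAB efflux and sulA so SOS filamentation is blocked; test concentration not given here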; settings: E. coli DRC41 growth, higher = more signal, called active from +8 up or from −8 down
# [7] = probe aLefty2 binding to arrayed compounds – biochemical, biotinylated probe, 635/667 nm fluorescence, primary screen (AID 1094); settings: small-molecule microarray, higher = more signal;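 also: score merges spot fluorescence near 667 nm with spot signal-to-noise ratio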
# [8] = tested on: Noggin (protein binding on small-molecule microarray); experiment: small molecules binding Noggin protein – biochemical, 635/667 nm fluorescence, primary screen (AID 1095); settings: 635 nm fluorescence, higher = more signal;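 also: score merges 667 nm feature fluorescence with signal to noise over triplicate slides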
# [9] = molecular target: Neurogenic locus notch homolog protein 3 (Homo sapiens) (UniProt Q9UM47); experiment: small molecules binding NOTCH3 protein – biochemical, 635/667 nm fluorescence, primary screen (AID 1096); settings: small-molecule microarray, 635 nm fluorescence, higher = more signal
# [10] = probe aEGFR binding to arrayed compounds – biochemical, biotinylated probe, 635/667 nm fluorescence, primary screen (AID 1097); settings: small-molecule microarray, higher = more signal;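 also: probe is a biotinylated anti-EGFR antibody binding compounds printed on slides; score combines fluorescence near 667 nm and signal to noise of each spot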
# [11] = tested on: Plasmodium falciparum Sir2 (PF13_0152, Sir2A); experiment: Plasmodium falciparum Sir2A binding compounds – biochemical, small-molecule microarray, 635 nm fluorescence, primary screen (AID 1098); settings: fluorescence 635 nm, higher = more signal;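 also: score merges spot fluorescence intensity with its signal-to-noise ratio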
# [12] = probe aDKK1 binding to arrayed compounds – biochemical, biotinylated probe, 635/667 nm fluorescence, primary screen (AID 1099); settings: small-molecule microarray, higher = more signal;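 also: score merges 667nm spot fluorescence with signal to noise across triplicate slides; reference of the scale not given here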
# [13] = probe aCHRDL2 binding to arrayed compounds – biochemical, biotinylated probe, 635/667 nm fluorescence, primary screen (AID 1100); settings: small-molecule microarray, higher = more signal
# [14] = change in splice reporter luminescence, either direction, cell-based, HEK293, spliceosome inhibition project, primary screen (AID 1101); settings: HEK293 splicing luciferase reporter, 24 h, higher = more signal, called active from +8 up or from −8 down;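 also: HEK293 cells carrying a splicing-competent luciferase reporter gene; test concentration not given here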
# [15] = molecular target: Fibroblast growth factor 10 (Homo sapiens) (UniProt O15520); experiment: compounds binding fibroblast growth factor 10 – biochemical, small-molecule microarray, 635 nm fluorescence, primary screen (AID 1102); settings: FGF10 binding, fluorescence 635 nm, higher = more signal
# [16] = tested on: glycogen synthase kinase-3 (GSK3A per assay name; protocol says GSK3B); experiment: compounds binding glycogen synthase kinase-3 – biochemical, small-molecule microarray, 635 nm fluorescence, GSK3A, primary screen (AID 1103); settings: fluorescence 635 nm, higher = more signal; also: the record names both GSK3A and GSK3B
# [17] = molecular target: Epidermal growth factor receptor (Homo sapiens) (UniProt P00533); experiment: compounds binding epidermal growth factor receptor – biochemical, small-molecule microarray, 635 nm fluorescence, primary screen (AID 1104); settings: EGFR binding, higher = more signal;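 also: score merges 667 nm emission intensity with spot signal to noise over triplicate slides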
# [18] = molecular target: Follistatin-related protein 3 (Homo sapiens) (UniProt O95633); experiment: compounds binding follistatin-related protein 3 – biochemical, small-molecule microarray, 635 nm fluorescence, primary screen (AID 1105); settings: FSTL3 binding, higher = more signal;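 also: score merges emission near 667 nm and signal to noise per printed spot across three slides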
# [19] = molecular target: Dickkopf-related protein 1 (Homo sapiens) (UniProt O94907); experiment: small molecules binding DKK1 protein – biochemical, small-molecule microarray, 635 nm fluorescence scan, primary screen (AID 1106); settings: higher = more signal;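 also: score merges emission near 667 nm with signal to noise over three replicate slides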
# [20] = tested on: Inhibin beta A chain (activin A); experiment: small molecules binding activin A – biochemical, small-molecule microarray, 635 nm fluorescence scan, primary screen (AID 1107); settings: INHBA, higher = more signal;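 also: mouse activin A protein probed at 4.33 µg/mL on printed slides; score merges bound-protein fluorescence near 667 nm with spot signal-to-noise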
# Chain of Neurogenic locus notch homolog protein 3 (Homo sapiens) (Q9UM47 whole entry, looked up): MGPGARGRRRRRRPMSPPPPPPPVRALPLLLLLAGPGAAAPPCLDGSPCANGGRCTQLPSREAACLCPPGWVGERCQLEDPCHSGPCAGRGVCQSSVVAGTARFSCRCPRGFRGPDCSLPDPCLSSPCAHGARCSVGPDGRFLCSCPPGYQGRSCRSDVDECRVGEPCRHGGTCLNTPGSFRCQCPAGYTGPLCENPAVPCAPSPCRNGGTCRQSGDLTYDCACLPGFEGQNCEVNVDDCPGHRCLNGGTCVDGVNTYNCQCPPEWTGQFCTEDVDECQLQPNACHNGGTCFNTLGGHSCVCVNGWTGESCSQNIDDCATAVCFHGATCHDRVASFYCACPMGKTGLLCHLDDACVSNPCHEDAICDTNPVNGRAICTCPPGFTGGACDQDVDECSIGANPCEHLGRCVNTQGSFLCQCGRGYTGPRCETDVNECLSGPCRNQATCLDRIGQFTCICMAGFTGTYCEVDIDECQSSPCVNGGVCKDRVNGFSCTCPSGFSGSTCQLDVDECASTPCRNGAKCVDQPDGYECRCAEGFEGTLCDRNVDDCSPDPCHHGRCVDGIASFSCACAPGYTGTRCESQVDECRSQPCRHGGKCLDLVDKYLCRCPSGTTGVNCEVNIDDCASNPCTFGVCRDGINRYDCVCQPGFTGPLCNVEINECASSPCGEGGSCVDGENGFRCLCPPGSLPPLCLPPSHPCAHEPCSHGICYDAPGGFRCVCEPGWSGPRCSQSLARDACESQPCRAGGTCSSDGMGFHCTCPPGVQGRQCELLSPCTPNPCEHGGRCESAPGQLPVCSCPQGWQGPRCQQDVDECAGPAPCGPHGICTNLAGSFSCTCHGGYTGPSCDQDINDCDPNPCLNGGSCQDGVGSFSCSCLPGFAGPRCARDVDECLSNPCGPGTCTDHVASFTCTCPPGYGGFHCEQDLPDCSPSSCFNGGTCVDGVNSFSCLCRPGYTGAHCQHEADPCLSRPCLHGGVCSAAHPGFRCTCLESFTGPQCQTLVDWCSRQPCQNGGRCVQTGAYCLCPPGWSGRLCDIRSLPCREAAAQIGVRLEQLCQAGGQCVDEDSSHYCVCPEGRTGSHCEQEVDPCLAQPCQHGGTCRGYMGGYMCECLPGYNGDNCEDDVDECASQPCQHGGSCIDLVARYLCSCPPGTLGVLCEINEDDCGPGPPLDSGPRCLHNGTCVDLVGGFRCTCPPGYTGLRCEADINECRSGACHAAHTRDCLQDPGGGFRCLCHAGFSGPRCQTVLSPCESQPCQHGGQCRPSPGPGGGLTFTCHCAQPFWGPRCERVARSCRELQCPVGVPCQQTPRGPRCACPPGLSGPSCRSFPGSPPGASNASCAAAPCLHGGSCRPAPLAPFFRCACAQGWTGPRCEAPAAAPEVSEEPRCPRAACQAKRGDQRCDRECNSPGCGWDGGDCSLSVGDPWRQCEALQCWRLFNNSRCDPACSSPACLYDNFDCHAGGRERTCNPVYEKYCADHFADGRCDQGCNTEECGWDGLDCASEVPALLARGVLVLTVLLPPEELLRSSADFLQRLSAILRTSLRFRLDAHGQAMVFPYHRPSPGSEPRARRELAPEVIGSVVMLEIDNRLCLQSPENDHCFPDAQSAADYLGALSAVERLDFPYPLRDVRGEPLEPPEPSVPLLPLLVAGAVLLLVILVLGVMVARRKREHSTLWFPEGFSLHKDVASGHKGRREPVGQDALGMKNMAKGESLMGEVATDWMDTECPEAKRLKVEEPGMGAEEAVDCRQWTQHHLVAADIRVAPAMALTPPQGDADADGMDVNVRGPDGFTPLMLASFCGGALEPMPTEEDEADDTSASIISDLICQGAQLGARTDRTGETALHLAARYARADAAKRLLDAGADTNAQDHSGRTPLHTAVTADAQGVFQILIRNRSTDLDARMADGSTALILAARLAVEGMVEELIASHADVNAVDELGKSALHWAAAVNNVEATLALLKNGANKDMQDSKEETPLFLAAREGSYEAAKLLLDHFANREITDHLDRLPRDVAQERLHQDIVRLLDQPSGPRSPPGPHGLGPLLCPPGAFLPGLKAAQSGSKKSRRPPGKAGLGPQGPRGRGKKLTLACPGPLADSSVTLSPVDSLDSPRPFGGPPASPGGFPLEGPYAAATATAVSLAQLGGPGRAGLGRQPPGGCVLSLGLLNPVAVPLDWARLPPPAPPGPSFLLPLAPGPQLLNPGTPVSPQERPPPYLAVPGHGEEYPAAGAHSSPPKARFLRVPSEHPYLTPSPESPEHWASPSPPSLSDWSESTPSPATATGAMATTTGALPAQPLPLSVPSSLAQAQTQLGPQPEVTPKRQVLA
# Chain of Follistatin-related protein 3 (Homo sapiens) (O95633 whole entry, looked up): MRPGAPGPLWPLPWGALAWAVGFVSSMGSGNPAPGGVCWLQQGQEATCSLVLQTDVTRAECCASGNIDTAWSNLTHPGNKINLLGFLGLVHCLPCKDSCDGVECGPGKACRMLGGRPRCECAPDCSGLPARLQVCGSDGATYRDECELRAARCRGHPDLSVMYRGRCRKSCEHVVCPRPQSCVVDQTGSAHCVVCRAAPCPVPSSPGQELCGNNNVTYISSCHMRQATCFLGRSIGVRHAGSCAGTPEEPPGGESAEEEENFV
# Chain of Torsin-1A-interacting protein 2 (Homo sapiens) (Q8NFQ8 whole entry, looked up): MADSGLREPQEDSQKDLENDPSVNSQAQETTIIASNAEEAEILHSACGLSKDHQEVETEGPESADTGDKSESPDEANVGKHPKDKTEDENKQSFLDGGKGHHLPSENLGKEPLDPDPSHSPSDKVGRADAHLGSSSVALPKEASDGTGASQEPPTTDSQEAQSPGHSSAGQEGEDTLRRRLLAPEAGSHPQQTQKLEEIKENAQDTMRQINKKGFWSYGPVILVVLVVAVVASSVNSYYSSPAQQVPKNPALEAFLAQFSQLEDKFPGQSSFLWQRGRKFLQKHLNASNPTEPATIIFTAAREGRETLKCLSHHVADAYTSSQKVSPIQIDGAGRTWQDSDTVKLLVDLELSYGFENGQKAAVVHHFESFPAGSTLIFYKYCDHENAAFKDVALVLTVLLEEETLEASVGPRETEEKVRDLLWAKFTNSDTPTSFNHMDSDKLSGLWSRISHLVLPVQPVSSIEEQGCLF
# Chain of Fibroblast growth factor 10 (Homo sapiens) (O15520 whole entry, looked up): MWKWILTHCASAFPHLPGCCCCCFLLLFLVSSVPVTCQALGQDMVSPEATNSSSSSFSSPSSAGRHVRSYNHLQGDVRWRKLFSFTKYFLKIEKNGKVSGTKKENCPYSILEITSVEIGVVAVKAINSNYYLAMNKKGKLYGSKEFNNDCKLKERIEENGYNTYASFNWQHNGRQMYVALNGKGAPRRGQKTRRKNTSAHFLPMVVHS
# Chain of Epidermal growth factor receptor (Homo sapiens) (P00533 whole entry, looked up): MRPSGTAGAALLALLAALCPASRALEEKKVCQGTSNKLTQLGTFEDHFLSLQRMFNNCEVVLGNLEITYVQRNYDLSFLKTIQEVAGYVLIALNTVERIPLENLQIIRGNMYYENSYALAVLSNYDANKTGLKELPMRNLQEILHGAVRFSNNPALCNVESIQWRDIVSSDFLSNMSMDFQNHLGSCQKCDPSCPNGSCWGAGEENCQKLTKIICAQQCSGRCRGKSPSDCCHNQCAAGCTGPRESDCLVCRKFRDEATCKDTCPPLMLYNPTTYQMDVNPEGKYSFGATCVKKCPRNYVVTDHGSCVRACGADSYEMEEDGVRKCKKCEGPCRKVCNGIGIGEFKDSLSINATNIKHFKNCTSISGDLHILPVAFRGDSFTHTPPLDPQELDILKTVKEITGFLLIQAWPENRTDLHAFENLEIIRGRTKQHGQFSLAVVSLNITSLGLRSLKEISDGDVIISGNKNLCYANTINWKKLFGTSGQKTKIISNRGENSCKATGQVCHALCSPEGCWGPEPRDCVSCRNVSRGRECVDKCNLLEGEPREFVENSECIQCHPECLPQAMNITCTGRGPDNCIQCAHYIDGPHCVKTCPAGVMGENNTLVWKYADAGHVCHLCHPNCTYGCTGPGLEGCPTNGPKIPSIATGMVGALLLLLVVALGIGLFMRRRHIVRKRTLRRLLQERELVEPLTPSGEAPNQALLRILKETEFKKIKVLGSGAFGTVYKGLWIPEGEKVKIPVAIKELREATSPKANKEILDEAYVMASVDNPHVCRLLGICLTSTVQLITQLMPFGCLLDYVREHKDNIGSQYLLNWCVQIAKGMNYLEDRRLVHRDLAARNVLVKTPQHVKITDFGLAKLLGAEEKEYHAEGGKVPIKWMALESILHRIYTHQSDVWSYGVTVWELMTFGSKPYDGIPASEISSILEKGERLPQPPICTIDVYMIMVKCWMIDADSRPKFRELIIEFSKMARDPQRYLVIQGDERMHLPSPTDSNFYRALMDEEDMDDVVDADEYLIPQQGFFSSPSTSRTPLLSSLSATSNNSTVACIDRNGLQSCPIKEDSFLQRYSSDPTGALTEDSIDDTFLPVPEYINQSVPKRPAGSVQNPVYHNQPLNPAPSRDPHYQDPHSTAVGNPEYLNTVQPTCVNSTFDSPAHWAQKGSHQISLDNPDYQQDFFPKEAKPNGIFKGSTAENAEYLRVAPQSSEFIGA
# Chain of Dickkopf-related protein 1 (Homo sapiens) (O94907 whole entry, looked up): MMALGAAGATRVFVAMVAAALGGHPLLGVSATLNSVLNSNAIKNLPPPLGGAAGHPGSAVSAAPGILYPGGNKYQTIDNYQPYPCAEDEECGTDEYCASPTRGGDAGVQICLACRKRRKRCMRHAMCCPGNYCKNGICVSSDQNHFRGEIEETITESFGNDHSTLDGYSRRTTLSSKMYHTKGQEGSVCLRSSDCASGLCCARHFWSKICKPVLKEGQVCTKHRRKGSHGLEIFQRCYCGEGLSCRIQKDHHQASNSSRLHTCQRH
compound,measurement,setting,value
CC(C)=NOCc1cccc(-c2cc(-c3ccccc3)no2)c1,composite z-score,[1],1.27
same,z-score,[2],-0.366 (inactive)
same,z-score,[3],-21 (active)
same,z-score,[4],-0.442 (inactive)
same,composite z-score,[5],1.18
same,z-score,[6],0.533 (inactive)
same,composite z-score,[7],-0.0375
same,composite z-score,[8],0.7
same,composite z-score,[9],0.881
same,composite z-score,[10],0.161
same,composite z-score,[11],0.379
same,composite z-score,[12],-0.208
same,composite z-score,[13],-0.609
same,z-score,[14],0.342 (inactive)
same,composite z-score,[15],0.637
same,composite z-score,[16],0.787
same,composite z-score,[17],-0.137
same,composite z-score,[18],0.597
same,composite z-score,[19],0.494
same,composite z-score,[20],-0.21
CC(CCC(=O)OC[C@H]1O[C@H](C#Cc2ccccc2)C=C[C@@H]1Oc1ccc(C)cc1)=NO[C@@H](C)c1cn([C@H](CO)Cc2ccccc2)nn1,composite z-score,[1],0.668
same,z-score,[2],0.846 (inactive)
same,z-score,[3],0.21 (inactive)
same,z-score,[4],12.2 (active)
same,composite z-score,[5],0.373
same,z-score,[6],-0.434 (inactive)
same,composite z-score,[7],-0.145
same,composite z-score,[8],0.237
same,composite z-score,[9],0.281
same,composite z-score,[10],-0.0461
same,composite z-score,[11],0.737
same,composite z-score,[12],-0.406
same,composite z-score,[13],-0.52
same,z-score,[14],-1.62 (inactive)
same,composite z-score,[15],0.304
same,composite z-score,[16],-0.28
same,composite z-score,[17],0.313
same,composite z-score,[18],0.28
same,composite z-score,[19],0.256
same,composite z-score,[20],-0.146
COc1ccc(O[C@H]2C=C[C@@H](c3ccccc3)O[C@@H]2CON=C[C@@H](C)[C@H](OCc2ccccc2)C(C)C)cc1,composite z-score,[1],-0.28
same,z-score,[2],0.706 (inactive)
same,z-score,[3],-0.564 (inactive)
same,z-score,[4],0.314 (inactive)
same,composite z-score,[5],-1.14
same,z-score,[6],-0.349 (inactive)
same,composite z-score,[7],-0.235
same,composite z-score,[8],-0.347
same,composite z-score,[9],-1.27
same,composite z-score,[10],-0.241
same,composite z-score,[11],-0.369
same,composite z-score,[12],-0.406
same,composite z-score,[13],-0.17
same,z-score,[14],0.275 (inactive)
same,composite z-score,[15],-1.11
same,composite z-score,[16],-1.04
same,composite z-score,[17],-0.805
same,composite z-score,[18],-0.761
same,composite z-score,[19],-0.733
same,composite z-score,[20],0.272
C[C@@H]1C=CCC(=O)OC[C@H](C)C(=O)N[C@@H](C)C(=O)OC1,composite z-score,[1],0.552
same,z-score,[2],0.664 (inactive)
same,z-score,[3],0.406 (inactive)
same,z-score,[4],-0.113 (inactive)
same,composite z-score,[5],-0.412
same,z-score,[6],0.715 (inactive)
same,composite z-score,[7],-0.293
same,composite z-score,[8],0.828
same,composite z-score,[9],0.254
same,composite z-score,[10],0.0886
same,composite z-score,[11],0.57
same,composite z-score,[12],-0.242
same,composite z-score,[13],-0.791
same,z-score,[14],-0.586 (inactive)
same,composite z-score,[15],0.336
same,composite z-score,[16],0.252
same,composite z-score,[17],0.282
same,composite z-score,[18],0.413
same,composite z-score,[19],0.814
same,composite z-score,[20],-0.658
CC(C)NC(=O)[C@@]1(c2ccc([N+](=O)[O-])cc2)CC(=O)N(CC23CC4CC(CC(C4)C2)C3)[C@@H]1c1ccc(CO)cc1I,composite z-score,[1],1.52
same,z-score,[2],0.151 (inactive)
same,z-score,[3],0.168 (inactive)
same,z-score,[4],5.83 (inactive)
same,composite z-score,[5],2.53
same,z-score,[6],-0.525 (inactive)
same,composite z-score,[7],0.448
same,composite z-score,[8],0.176
same,composite z-score,[9],0.341
same,composite z-score,[10],0.0743
same,composite z-score,[11],0.504
same,composite z-score,[12],0.921
same,composite z-score,[13],0.197
same,z-score,[14],0.278 (inactive)
same,composite z-score,[15],0.0738
same,composite z-score,[16],1.12
same,composite z-score,[17],0.353
same,composite z-score,[18],0.252
same,composite z-score,[19],0.208
same,composite z-score,[20],0.197
COc1ccccc1CN1C(=O)c2ccccc2[C@@]2(Cc3ccccc3N(C(C)C)C2=O)[C@@H]1c1ccc(CO)cc1,composite z-score,[1],0.303
same,z-score,[2],-1.69 (inactive)
same,z-score,[3],-0.373 (inactive)
same,z-score,[4],-1.34 (inactive)
same,composite z-score,[5],-0.114
same,z-score,[6],1.26 (inactive)
same,composite z-score,[7],-0.0999
same,composite z-score,[8],-0.0723
same,composite z-score,[9],-0.186
same,composite z-score,[10],-0.194
same,composite z-score,[11],0.139
same,composite z-score,[12],-0.119
same,composite z-score,[13],0.414
same,z-score,[14],-0.938 (inactive)
same,composite z-score,[15],-0.194
same,composite z-score,[16],-0.467
same,composite z-score,[17],-0.418
same,composite z-score,[18],-0.119
same,composite z-score,[19],-0.39
same,composite z-score,[20],0.602
C=CCN1C(=O)[C@]2(O[C@H](CCn3cc(CCO)nn3)[C@@H]([Si](C)(C)c3ccc(OC)cc3)[C@@H]2C)c2cc(N3CCOC3=O)ccc21,composite z-score,[1],1.19
same,z-score,[2],-0.621 (inactive)
same,z-score,[3],-0.111 (inactive)
same,z-score,[4],-0.0506 (inactive)
same,composite z-score,[5],2.79
same,z-score,[6],-0.342 (inactive)
same,composite z-score,[7],-0.271
same,composite z-score,[8],0.432
same,composite z-score,[9],0.231
same,composite z-score,[10],-0.256
same,composite z-score,[11],1.62
same,composite z-score,[12],-0.286
same,composite z-score,[13],0.223
same,z-score,[14],2.29 (inactive)
same,composite z-score,[15],0.301
same,composite z-score,[16],0.341
same,composite z-score,[17],-0.82
same,composite z-score,[18],-0.609
same,composite z-score,[19],-0.555
same,composite z-score,[20],0.175
CC(C)=NOCc1ccc(-c2cc(-c3ccccc3)no2)cc1,composite z-score,[1],-1.06
same,z-score,[2],0.237 (inactive)
same,z-score,[3],0.256 (inactive)
same,z-score,[4],0.213 (inactive)
same,composite z-score,[5],0.108
same,z-score,[6],0.383 (inactive)
same,composite z-score,[7],-0.252
same,composite z-score,[8],0.429
same,composite z-score,[9],0.152
same,composite z-score,[10],-0.163
same,composite z-score,[11],0.0628
same,composite z-score,[12],-0.285
same,composite z-score,[13],-0.515
same,z-score,[14],0.468 (inactive)
same,composite z-score,[15],0.356
same,composite z-score,[16],0.283
same,composite z-score,[17],0.279
same,composite z-score,[18],-0.026
same,composite z-score,[19],0.32
same,composite z-score,[20],0.216
CO[C@@H]1COC(=O)CC=C[C@@H](C)[C@@H]2C=C[C@H](O)[C@@H](COC(=O)CCC[C@H]1C)O2,composite z-score,[1],1.43
same,z-score,[2],-0.199 (inactive)
same,z-score,[3],0.498 (inactive)
same,z-score,[4],-0.181 (inactive)
same,composite z-score,[5],-1.78
same,z-score,[6],0.206 (inactive)
same,composite z-score,[7],-0.075
same,composite z-score,[8],1.65
same,composite z-score,[9],-0.076
same,composite z-score,[10],-0.15
same,composite z-score,[11],0.686
same,composite z-score,[12],-0.177
same,composite z-score,[13],-0.899
same,z-score,[14],-1.09 (inactive)
same,composite z-score,[15],0.375
same,composite z-score,[16],0.329
same,composite z-score,[17],1.21
same,composite z-score,[18],1.11
same,composite z-score,[19],1.25
same,composite z-score,[20],1.45
CCOC(=O)[C@H](Cc1ccccc1)NC(=O)CCC1CC(OC(=O)NCCc2ccc(F)cc2)CC2(CCCC(COC(=O)NCC(c3ccccc3)c3ccccc3)O2)O1 (stereo not given in full),composite z-score,[1],1.57
same,z-score,[2],0.378 (inactive)
same,z-score,[3],0.745 (inactive)
same,z-score,[4],-0.436 (inactive)
same,composite z-score,[5],2.18
same,z-score,[6],0.0565 (inactive)
same,composite z-score,[7],-0.199
same,composite z-score,[8],0.538
same,composite z-score,[9],1.14
same,composite z-score,[10],-0.139
same,composite z-score,[11],0.892
same,composite z-score,[12],-0.273
same,composite z-score,[13],-0.368
same,z-score,[14],0.378 (inactive)
same,composite z-score,[15],0.617
same,composite z-score,[16],0.729
same,composite z-score,[17],0.374
same,composite z-score,[18],0.979
same,composite z-score,[19],0.898
same,composite z-score,[20],-0.235
